Compound activity (PubChem)
Hits are enriched below; roughly 2.9% of the tested compounds scored in any of these assays.
KDM5B inh – inhibitors of human KDM5B histone demethylase; Q9UGL1; KDM5B demethylase, FDH-coupled NADH fluorescence (FDH is formaldehyde dehydrogenase); Potency, µM (series often up to 57.7 µM), actives largely listed as inhibitors; actives 2.6% (n = 220,000); note: potency is the fitted concentration of half-maximal effect; 0% is about no effect; nearly all actives have a fitted effect of over 70% in size
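Measured: NADH fluorescence change, 30 min, RT. System: KDM5BΔAP 200 nM final, H3K4me3 peptide, α-KG, Fe(II), ascorbate, NAD⁺ plus FDH, pH 7.5 HEPES. Compounds: titrated, 10 min pre-incubation with enzyme.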
SNCA expr inhib – reduces expression of the alpha-synuclein gene. HEK-293 SNCA-luciferase knock-in, luminescence, 24 h. Potency, µM (top dose mostly 57.2 µM), for inactives: at the top dose activity change, negative = inhibition, actives largely listed as inhibitors. actives 0.17% (n = 140,000);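 note: potency is the fitted concentration of half-maximal effect; plate controls were DMSO cells for no effect and cell-free wells for full effect; nearly all actives have a fitted effect of over 45% in size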
HEK293 viab – cell viability loss counter-screen; HEK-293-SNCA-luc viability, GF-AFC fluorescence, 24 h; Potency, µM (titrated, usually from 57.1 µM), without a hit: at the top dose activity change, negative = cytotoxicity, actives largely listed as cytotoxic; actives 0.12% (n = 150,000);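 note: potency is the fitted concentration of half-maximal effect; 0% = DMSO-treated cells and -100% = medium-only wells without cells; nearly all actives have a fitted effect of over 30% in size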
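Cytotoxicity counterscreen: after 24 h compound treatment of genome-edited SNCA-luciferase HEK-293 cells, live-cell protease substrate GF-AFC read by fluorescence after 30 min; activity scaled between DMSO (0%) and medium-only (-100%), curves Hill-fitted.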
IP6K1 inh – inhibitors of human IP6K1 | Q92551 | IP6K1 kinase, ADP-Glo luminescence, 2 h; hits give low values | activity change, % (series mostly up to about 58 µM) | actives 0.81% (n = 140,000); in the data active = activity change below about -25%; note: % is set by controls: 0 for no effect and ±100 for the full control effect
Target sequence (Q92551 whole entry, looked up): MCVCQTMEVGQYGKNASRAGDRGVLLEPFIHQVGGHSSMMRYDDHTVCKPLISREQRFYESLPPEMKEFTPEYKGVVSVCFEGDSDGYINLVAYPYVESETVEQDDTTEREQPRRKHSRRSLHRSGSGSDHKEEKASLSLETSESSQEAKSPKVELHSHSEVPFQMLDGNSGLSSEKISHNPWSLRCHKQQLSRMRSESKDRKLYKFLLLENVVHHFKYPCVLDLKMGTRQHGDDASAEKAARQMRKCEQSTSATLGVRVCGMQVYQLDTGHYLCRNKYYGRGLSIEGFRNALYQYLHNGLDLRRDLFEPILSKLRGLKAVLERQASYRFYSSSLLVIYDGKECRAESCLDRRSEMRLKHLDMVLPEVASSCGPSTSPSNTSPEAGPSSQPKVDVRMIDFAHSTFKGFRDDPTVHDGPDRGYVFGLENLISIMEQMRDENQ
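ADP-Glo luminescence measures ADP made by human IP6K1 during a 2 h RT reaction with ATP/IP6 (mix at 1.3 mM/130 uM); top library doses 57.5 and 19.1 uM final.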
* marks the source's active call; other numbers are inactive results; i = inactive; ? = inconclusive; . = no result given; [ ] = another dose, or the depositor's remark. Unless noted, calls come from the whole dose curve; as a rule, active = well fitted curve in the direction sought with a large enough effect; inconclusive = small, poorly fitted or top-dose-only effect, or another doubt; inactive = no such curve, though single readings can be large; an effect the other way counts as inactive or inconclusive.

SMILES	KDM5B inh	SNCA expr inhib	HEK293 viab	IP6K1 inh
O=C(NCc1nnc2ccc(-c3ccc(Cl)cc3)nn12)c1cc(F)ccc1Cl	16µM*	-6%	3%	23
COc1ccc(-c2cc3c(=O)n(CCNC(=O)c4ccc(OC)c(OC)c4)ccn3n2)cc1	?	95%	-6%	-9
Cc1ccc2oc(-c3ccc(NC(=O)c4cccc(F)c4)cc3)nc2c1	i	.	.	.
COc1ccc(/C(=N\O)OC(=O)/C=C/c2ccco2)cc1	i	.	.	.
Cc1ccccc1S(=O)(=O)Nc1ccccc1SCc1cc(=O)n2cc(Cl)ccc2n1	i	.	.	.
COc1ccc(-c2cc(C(=O)NC3CC3)c3c(C4CCNC4)nn(C)c3n2)cc1 (stereo not drawn)	79µM*	-13%	-10%	-2
COCC1CN(C)CC12CCN(S(=O)(=O)c1ccc3c(c1)OCCO3)CC2 (stereo not drawn)	?	-9%	21%	-2
Cc1ccccc1Nc1nc(N)nc(CSCc2ccc(C#N)cc2)n1	i	.	.	.
COC[C@@H]1CN(c2ncccn2)C[C@H]1C(=O)N(C)Cc1cn(C)nc1C	14µM*	-4%	-3%	7
Cc1ccc(-c2ccc3nnc(CNC(=O)c4ccco4)n3n2)cc1C	22µM*	4%	0%	-11
Cc1ccccc1C(=O)N[C@H]1[C@H](O)[C@H](O)C[C@@H]1c1ccc(N2CCOCC2)nc1	32µM*	28%[87.6 µM]	1%[87.6 µM]	1
CCOC(=O)c1sc2nc(CC(=O)OC)nc(Nc3ccc(Cl)cc3)c2c1C	i	.	.	.
NC(=O)c1cccc(CN2CCCC23Cc2ccccc2N(C(=O)c2ccc(Cl)cc2)C3)c1 (stereo not drawn)	79µM*	-9%	-12%	-14
c1cc(CN2CCOCC2)cc(-c2cnn3ccccc23)c1	32µM*	7%	2%	-15
CCC(CC)C(=O)NC[C@@H]1C=C(C)[C@H](Cc2nc3ccc(OC)cc3[nH]2)C[C@H]1C(C)C	?	?	40µM*	5
COc1cccc(Nc2ccc3c(n2)C(C)(C(=O)NCC2CC2)CN(C)C3)c1 (stereo not drawn)	35µM*	-5%[87.6 µM]	?	6
CCc1ccc(-c2cc(C(=O)Nc3nccs3)c3ccccc3n2)cc1	i	.	.	.
COc1ccc(-c2ccnc3nc(CCC4CCCC4)nn23)cc1OC	13µM*	-28%	-20%	-6
Cc1cccc(NC(=O)N2CCc3c(c4cc(F)ccc4n3C)C2)c1	32µM*	29%	-8%	0
Cc1ccc(-c2ccc3nnc(CNC(=O)c4ccc5c(c4)OCO5)n3n2)cc1	i	-1%	-7%	3
O=C(Cc1ccc(Cl)cc1)N1C[C@@H](CN2CCCCC2)[C@@H](CO)C1	i	-1%	5%	0
N#Cc1ccc(CS(=O)(=O)Cc2ccccc2F)cc1	i	.	.	.
Cn1c(C(=O)NCC2CC2)nc2nc(-c3ccccc3)c(Cl)cc21	40µM*	-29%[87.6 µM]	1%[87.6 µM]	3
CN(Cc1csc(-c2ccccc2)n1)C(=O)c1ccc2nccn2c1	?	11%	-12%	4
Cc1nnc([C@@H]2CC(F)(F)CN2C(=O)c2n[nH]c3ccccc23)o1	i	26%	3%	1
SMILES	KDM5B inh	SNCA expr inhib	HEK293 viab	IP6K1 inh
O=C(Nc1ccncn1)[C@@H]1C[C@@H](c2ccc(F)cc2)N(CCOc2ccccc2)C1	35µM*	-23%[87.6 µM]	-9%[87.6 µM]	2
O=C(c1ccc(N2CC[C@H](O)C2)nc1)N1CCC(N2CCOCC2)CC1	25µM*	14%	-9%	36
CN(C)[C@H]1CCCCN(C(=O)CCc2ccc(-c3ccc(Cl)cc3)[nH]2)C1	32µM*	17%	-19%	-7
CC(=O)N1Cc2ccccc2CC2(CCCCN2CC2CCCC2)C1 (stereo not drawn)	50µM*	-9%	-19%	-3
CCNS(=O)(=O)c1cccc(C(=O)Nc2cccc3ncccc23)c1	i	.	.	.
O=C(c1ccco1)N1CCCC(c2nn[nH]n2)C1 (stereo not drawn)	22µM*	-16%	10%	-15
CNC(=O)c1cc(C2CC2)nc2onc(C3CCN(C(=O)c4cccc(Cl)c4)CC3)c12	.	.	.	-2
O=C(c1nnc(CNCc2cccc(F)c2)n1-c1cccnc1)N1CCC[C@@H]1C(c1ccccc1)c1ccccc1	i	-11%	1%	1
COc1ccc(-c2nccc3c(=O)cc(N4CCOCC4)oc23)cc1OC	i	15%[87.6 µM]	-8%[87.6 µM]	-4
CN(C)C(=O)c1ccc2cncn2c1	32µM*	-24%[87.6 µM]	3%[87.6 µM]	-3
O=C(CC1CCCC1)N1CCC(Nc2cccnc2)C1 (stereo not drawn)	?	-3%	-4%	8
COc1ccc(C(=O)NC2CCN(c3cc(-c4cccs4)[nH]n3)C2)c(C)c1 (stereo not drawn)	14µM*	11%	?	-3
COc1ccccc1CC(=O)NC1CCN(c2cc(-c3ccccc3)[nH]n2)C1 (stereo not drawn)	16µM*	20%	-5%	2
CCN1CCC(NC(=O)c2ccc(S(=O)(=O)Nc3ccccc3)cc2)CC1	i	.	.	.
C/C=C/C=C/C(=O)OC1CC/C=C/C(O)C(O)C(CCC)OC1=O (stereo not drawn)	.	.	-9%	7
CC1Oc2ccc(NC(=O)c3ccccc3)cc2CN(Cc2ccc(Cl)cc2)C1=O (stereo not drawn)	?	-15%	?	8
O=C(NC1CCN(c2cc(-c3cccs3)[nH]n2)CC1)c1cccc(OC(F)(F)F)c1	?	3%	-4%	12
CC(C)c1nnc(NC(=O)c2nc(S(=O)(=O)Cc3ccccc3)ncc2Cl)s1	?	?	22µM*	-3
Cn1nccc1-c1cc2c(cn1)CN(Cc1ccncc1)CCN2	35µM*	?	12%[87.6 µM]	-10
O=C(c1ccc2nc(-c3ccccc3)cn2c1)N1CCOC(C(F)(F)F)C1 (stereo not drawn)	32µM*	45%	-2%	7
CCOC(=O)c1cccc(NC(=O)NCc2cccn2Cc2cccc(F)c2)c1	i	.	.	.
NC(=O)COc1ccc(C(=O)N[C@@H]2CN(Cc3ccccn3)CCC[C@H]2O)cc1	32µM*	-28%[87.6 µM]	-1%[87.6 µM]	9
O=C1CCCC2=C1C(c1ccc(Br)cc1)n1nc(-c3ccco3)nc1N2 (stereo not drawn)	i	.	.	.
Cc1cc(-c2cc3c(cn2)CN(Cc2ccccn2)CCN3)ccn1	?	22%[87.6 µM]	8%[87.6 µM]	-12
O=C(c1ccc2cncn2c1)N1CCOCC1	?	-9%[87.6 µM]	1%[87.6 µM]	-5
Cn1nnnc1C1CCCN(C(=O)c2cccc3[nH]ccc23)C1 (stereo not drawn)	32µM*	87%	4%	-16
O=C(NCCOc1ccccc1)c1nc2c(o1)CCN(Cc1ccc3[nH]ccc3c1)CC2	40µM*	18%[87.6 µM]	-3%[87.6 µM]	3
COc1ccc2c(c1)OCC(C(=O)NCc1csc(N3CCCC3)n1)C2 (stereo not drawn)	14µM*	67%	-10%	17
